Measurements published in PubChem BioAssay (NCATS).
Inconclusive results are not listed. Active and inactive are the calls of the source. Unless noted, calls come from the whole dose curve; as a rule, active = well fitted curve in the direction sought with a large enough effect; inconclusive = small, poorly fitted or top-dose-only effect, or another doubt; inactive = no such curve, though single readings can be large; an effect the other way counts as inactive or inconclusive.

How the values were obtained:
[1] = qHTS for Inhibitors of the Functional Ribonucleoprotein Complex (vRNP) of Lassa (LASV) Arenavirus: Viability assay - alamar blue signal for LASV Primary Screen (AID 1347083; calls by dose curve; tested in HEK293 reporter line; note: potency is the fitted concentration of half-maximal effect; nearly all actives have a fitted effect of over 80% in size)
[2] = target: Nucleoprotein (Lymphocytic choriomeningitis virus (strain Armstrong)) (UniProt P09992); experiment: qHTS for Inhibitors of the Functional Ribonucleoprotein Complex (vRNP) of Lymphocytic Choriomeningitis Arenaviruses (LCMV): LCMV Primary Screen - GLuc reporter signal (AID 1347086; calls by dose curve; note: nearly all actives have a fitted effect of over 70% in size; note: potency is the fitted concentration of half-maximal effect)
Chain of Nucleoprotein (Lymphocytic choriomeningitis virus (strain Armstrong)) (P09992 whole entry, looked up): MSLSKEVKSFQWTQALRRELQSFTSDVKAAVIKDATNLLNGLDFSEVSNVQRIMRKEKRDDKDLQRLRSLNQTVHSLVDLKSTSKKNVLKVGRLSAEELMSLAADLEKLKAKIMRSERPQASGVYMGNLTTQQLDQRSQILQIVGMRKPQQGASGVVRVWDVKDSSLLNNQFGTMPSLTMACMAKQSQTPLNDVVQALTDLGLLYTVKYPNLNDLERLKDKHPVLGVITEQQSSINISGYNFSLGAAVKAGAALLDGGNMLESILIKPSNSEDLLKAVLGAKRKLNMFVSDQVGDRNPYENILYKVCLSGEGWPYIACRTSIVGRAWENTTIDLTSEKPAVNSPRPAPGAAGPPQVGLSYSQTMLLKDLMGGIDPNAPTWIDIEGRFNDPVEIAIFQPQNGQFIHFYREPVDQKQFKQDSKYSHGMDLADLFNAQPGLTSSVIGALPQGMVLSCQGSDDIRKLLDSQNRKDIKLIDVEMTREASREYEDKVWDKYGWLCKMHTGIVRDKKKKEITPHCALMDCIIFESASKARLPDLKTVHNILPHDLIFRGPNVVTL

[3] = qHTS of pediatric cancer cell lines to identify multiple opportunities for drug repurposing: Primary screen for TC32 cells (AID 1347089); note: nearly all actives have a fitted effect of over 60% in size; note: potency is the fitted concentration of half-maximal effect
Procedure, shortened: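 TC32 cells, 500-1,000/well in growth medium, compound-treated 48 h at 37 °C; viability from CellTiter-Glo luminescence. Primary screen: MIPE 11-point (0.78 nM–46 µM final), NPC 8-point (0.59 nM–46 µM final); confirmatory at 11-point dilutions.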

[4] = qHTS of pediatric cancer cell lines to identify multiple opportunities for drug repurposing: Primary screen for SJ-GBM2 cells (AID 1347091); note: potency is the fitted concentration of half-maximal effect
Procedure, shortened: (§1)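 Viability measured as metabolically active cells via CellTiter-Glo luminescence following 48 hours of compound exposure, 11-point dilutions in confirmatory testing. 500-1,000 cells/well plated 5 hours before dosing; controls were DMSO and 2.3 µM bortezomib.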

[5] = qHTS of pediatric cancer cell lines to identify multiple opportunities for drug repurposing: Primary screen for NB-EBc1 cells (AID 1347095); note: potency is the fitted concentration of half-maximal effect
Procedure, shortened: (§2)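 Phenotypic viability qHTS, 48 h compound exposure, CellTiter-Glo luminescence read-out; multi-concentration dosing so that potency and efficacy derive directly from the primary screen's curves.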

[6] = qHTS of pediatric cancer cell lines to identify multiple opportunities for drug repurposing: Primary screen for U-2 OS cells (AID 1347096); note: nearly all actives have a fitted effect of over 50% in size; note: potency is the fitted concentration of half-maximal effect
Procedure, shortened: (§3)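 Viability after 48 h compound treatment at 37C, 500-1,000 cells/well, read as ATP luminescence with CellTiter-Glo. Primary screens used 11-point (MIPE, 0.78 nM-46 µM) or 8-point (NPC, 0.59 nM-46 µM) final concentrations; follow-up screens used 11-point dilutions.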

[7] = qHTS of pediatric cancer cell lines to identify multiple opportunities for drug repurposing: Primary screen for Saos-2 cells (AID 1347097); note: nearly all actives have a fitted effect of over 40% in size; note: potency is the fitted concentration of half-maximal effect
Procedure, shortened: as §2

[8] = qHTS of pediatric cancer cell lines to identify multiple opportunities for drug repurposing: Primary screen for SK-N-SH cells (AID 1347098); note: nearly all actives have a fitted effect of over 65% in size; note: potency is the fitted concentration of half-maximal effect
Procedure, shortened: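 Cells (500-1,000/well) rested 5 h, then received compounds for 48 h; metabolically active cells were measured by CellTiter-Glo luminescence. Final concentrations spanned up to 46 µM (MIPE, 11-point) or 0.59 nM-46 µM (NPC, 8-point) in primary screens, 11-point in follow-ups.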

[9] = qHTS of pediatric cancer cell lines to identify multiple opportunities for drug repurposing: Primary screen for NB1643 cells (AID 1347099); note: nearly all actives have a fitted effect of over 50% in size; note: potency is the fitted concentration of half-maximal effect
Procedure, shortened: as §2

[10] = qHTS of pediatric cancer cell lines to identify multiple opportunities for drug repurposing: Primary screen for LAN-5 cells (AID 1347100); note: potency is the fitted concentration of half-maximal effect
Procedure, shortened: as §3

[11] = qHTS of pediatric cancer cell lines to identify multiple opportunities for drug repurposing: Primary screen for DAOY cells (AID 1347090); note: nearly all actives have a fitted effect of over 55% in size; note: potency is the fitted concentration of half-maximal effect
Procedure, shortened: as §1

[12] = qHTS of pediatric cancer cell lines to identify multiple opportunities for drug repurposing: Primary screen for SK-N-MC cells (AID 1347093); note: potency is the fitted concentration of half-maximal effect
Procedure, shortened: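 Metabolically active cells were quantified by ATP-dependent luminescence (CellTiter-Glo, 15 min at room temperature) following 48 h treatment. Cells had been plated at 500-1,000 per well and settled for 5 h beforehand.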

[13] = qHTS for Inhibitors of the Functional Ribonucleoprotein Complex (vRNP) of Lymphocytic Choriomeningitis Arenaviruses (LCMV): Viability assay - alamar blue signal for LCMV Primary Screen (AID 1347085; calls by dose curve; tested in HEK293 reporter line; note: nearly all actives have a fitted effect of over 80% in size; note: potency is the fitted concentration of half-maximal effect)
[14] = qHTS of pediatric cancer cell lines to identify multiple opportunities for drug repurposing: Primary screen for A673 cells (AID 1347092); note: nearly all actives have a fitted effect of over 45% in size; note: potency is the fitted concentration of half-maximal effect
Procedure, shortened: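 A673 cells (500-1,000 cells/well) were treated 48 hours at 37 degrees C with compounds at 11-point (0.78 nM to 46 µM) or 8-point (0.59 nM to 46 µM) dilutions. Viability read by CellTiter-Glo luminescence; concentration-response curves fitted.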

[15] = qHTS of pediatric cancer cell lines to identify multiple opportunities for drug repurposing: Primary screen for BT-37 cells (AID 1347094); note: series mostly up to about 57 µM
Procedure, shortened: as §2

Measured: Potency

COc1cc2nccc(Oc3ccc(NC(=O)C4(C(=O)Nc5ccc(F)cc5)CC4)cc3)c2cc1OC
inactive: [2]
active: [1] 27.3 µM

O=S(=O)(F)Cc1ccccc1
active: [1] 1.53 µM
not listed: [11] | [12] | [13] | [14] | [15]
inactive: all other assays above

CCCS(=O)(=O)Nc1ccc(F)c(C(=O)c2c[nH]c3ncc(-c4ccc(Cl)cc4)cc23)c1F
inactive: [2]

CC(O)=C(C#N)C(=O)Nc1ccc(C(F)(F)F)cc1
active: [2] 19.3 µM

CO/C=C(/C(=O)OC)c1ccccc1Oc1cc(Oc2ccccc2C#N)ncn1
active: [1] 22.4 µM | [2] 10 µM | [11] 9.69 µM | [12] 17.2 µM | [5] 27.3 µM | [10] 21.7 µM

O=c1[nH]c2ccccc2n1C1CCN(Cc2ccc(-c3[nH]c4cc5ncnc5cc4nc3-c3ccccc3)cc2)CC1
active: [4] 3.32 µM | [12] 0.833 µM | [5] 20.9 µM | [7] 16.6 µM | [9] 20.9 µM | [10] 14.8 µM
inactive: [13] | [2] | [3] | [11] | [8]

CCOC(=O)c1c(C(C#N)=CN)c2ccc(Cl)c(Cl)c2n1C
inactive: [2] | [3] | [14] | [15] | [6] | [10]
active: [1] 10.9 µM | [12] 18.7 µM

COc1ccc(C(=O)c2c(C)n(CCN3CCOCC3)c3cc(I)ccc23)cc1
inactive: [13] | [2] | [3]
active: [4] 18.7 µM | [14] 14.8 µM | [12] 1.48 µM | [5] 20.9 µM | [7] 18.7 µM | [9] 14.8 µM

Nc1ccc(N=Nc2ccccc2)cc1
active: [14] 24.3 µM | [10] 38.6 µM
inactive: [2] | [7]

CCc1cc(-c2n[nH]c(C)c2-c2ccc3c(c2)OCCO3)c(O)cc1O
active: [13] 6.85 µM

CN[C@@H](C)C(=O)N[C@H]1CCCC[C@H]2CC[C@@H](C(=O)N[C@@H](c3ccccc3)c3cn(CCCCc4ccc(CCCCn5cc([C@@H](NC(=O)[C@@H]6CC[C@@H]7CCCC[C@H](NC(=O)[C@H](C)NC)C(=O)N76)c6ccccc6)nn5)cc4)nn3)N2C1=O
inactive: [2]
active: [1] 19.3 µM

CN(C)C(=O)c1ccc(S(=O)(=O)c2ccc(NC(=O)[C@@](C)(O)C(F)(F)F)c(Cl)c2)cc1
inactive: [13]

CC(=O)[O][Hg][c]1ccccc1
active: [3] 1.87 µM | [11] 1.68 µM | [14] 0.106 µM | [12] 0.531 µM | [5] 21.1 µM | [6] 2.66 µM | [7] 0.668 µM | [8] 0.97 µM | [9] 1.19 µM

CC1=C(O)C(=O)C=C2C1=CC=C1[C@@]2(C)CC[C@@]2(C)[C@@H]3C[C@](C)(C(=O)O)CC[C@]3(C)CC[C@]12C
active: [1] 19.3 µM | [2] 7.69 µM | [3] 7.39 µM | [11] 0.935 µM | [4] 0.935 µM | [14] 1.18 µM | [12] 0.833 µM | [5] 0.743 µM | [7] 2.35 µM | [8] 3.04 µM | [9] 1.66 µM | [10] 1.87 µM
